# Results as given in PubChem BioAssay (NCATS).
# Records with an inconclusive call do not appear. Where a call stands in place of a potency, no number is given. The source made the active and inactive calls. The call rests on the fitted dose curve.
# Experiment: Primary qHTS for inhibitors of SARS-S pseudo-typed particle cell entry (AID 1479145); further: nearly all actives have a fitted effect of over 45% in size
# Conditions: SARS-S pseudotyped particle cell entry, luciferase reporter; series mostly up to 57.1 µM
# Potency means the concentration at half of the fitted maximal effect.
row,Structure (SMILES),Potency
1,CC(C)(C)c1ccc(C(O)CCCN2CCC(C(O)(c3ccccc3)c3ccccc3)CC2)cc1 (centres undefined),inactive
2,CN1CCCC(CC2c3ccccc3Sc3ccccc32)C1 (centres undefined),20 µM (active)
3,CCCCOc1cc(C(=O)NCCN(CC)CC)c2ccccc2n1,14.1 µM (active)
4,CNC[C@H](O)c1ccc(O)c(O)c1,inactive
5,COc1ccc(-c2nc3ccc(C4=NNC(=O)CC4C)cc3[nH]2)cc1 (centres undefined),inactive
6,CCOC(=O)Cn1cccc1-c1nc(-c2ccc(OC)cc2)c(-c2ccc(OC)cc2)s1,14.1 µM (active)
7,O=C(Nc1ccc([N+](=O)[O-])cc1Cl)c1cc(Cl)ccc1O,0.501 µM (active)
8,CCN(CC)CC(=O)OCC(=O)[C@@]1(O)CC[C@H]2[C@@H]3CCC4=CC(=O)CC[C@]4(C)[C@H]3[C@@H](O)C[C@@]21C,inactive
9,CN(C)c1ccc(C(=C2C=CC(=[N+](C)C)C=C2)c2ccc(N(C)C)cc2)cc1,1 µM (active)
10,CC[C@H](c1ccc(O)cc1)[C@@H](CC)c1ccc(O)cc1,inactive
11,CCCC(=O)O[C@]1(C(=O)CCl)[C@@H](C)C[C@H]2[C@@H]3CCC4=CC(=O)C=C[C@]4(C)[C@@]3(F)C(=O)C[C@@]21C,inactive
12,CC(C)C(=O)Nc1cccc(C2CN3CCSC3=N2)c1 (centres undefined),inactive
13,CC(C)[C@@H]1CC[C@@H](C)CC1=O,inactive
14,NC(=O)c1ncn([C@@H]2O[C@H](CO)[C@@H](O)[C@H]2O)c1N,inactive
15,CCN(CCCCOC(=O)c1ccc(OC)c(OC)c1)C(C)Cc1ccc(OC)cc1 (centres undefined),11.2 µM (active)
16,COc1ccc(-c2cc(C(F)F)nn2-c2ccc(S(N)(=O)=O)cc2)cc1F,inactive
17,CCN(CC)CCCN(c1ccccc1)C1Cc2ccccc2C1,17.8 µM (active)
18,O=C(O)CNC(=O)c1ccccc1I,inactive
19,Cc1cc2nc3ccc(=[N+](C)C)cc-3sc2cc1N,14.1 µM (active)
20,CC(=O)[C@H]1CC[C@H]2[C@@H]3CC=C4C[C@@H](O)CC[C@]4(C)[C@H]3CC[C@]12C,inactive

row,Structure (SMILES),Potency
1,CN1C[C@H](C(=O)N[C@]2(C)O[C@@]3(O)[C@@H]4CCCN4C(=O)[C@H](Cc4ccccc4)N3C2=O)C[C@@H]2c3cccc4[nH]cc(c34)C[C@H]21,inactive
2,CC(C)=CCC/C(C)=C/CC/C(C)=C/C(=O)OCC(=O)[C@@]1(O)CC[C@H]2[C@@H]3CCC4=CC(=O)C=C[C@]4(C)[C@H]3[C@@H](O)C[C@@]21C,inactive
3,Cn1c(=O)c2c(ncn2C)n(C)c1=O,inactive
4,CCOC(=O)C1=C(C)NC(C)=C(C(=O)OCC)C1c1ccccc1/C=C/C(=O)OC(C)(C)C,inactive
5,N=C(N)c1ccc2cc(OC(=O)c3ccc(N=C(N)N)cc3)ccc2c1,inactive
6,FC(F)(F)C(F)(F)C(F)(F)C(F)(F)C(F)(F)C(F)(F)C(F)(F)C(F)(F)Br,inactive
7,CCC(CN)=C(c1ccccc1)c1ccccc1,inactive
8,COc1cc(C(=O)OCCCN2CCCN(CCCOC(=O)c3cc(OC)c(OC)c(OC)c3)CC2)cc(OC)c1OC,11.2 µM (active)
9,CCCCCCc1ccc(O)cc1O,inactive
10,COc1ccc2[nH]c(S(=O)Cc3ncc(C)c(OC)c3C)nc2n1 (centres undefined),20 µM (active)
11,CN(C)c1ccc(C(=C2C=CC(=[N+](C)C)C=C2)c2ccccc2)cc1,2.24 µM (active)
12,CCN(CCCc1ccccc1)CCCc1ccccc1,inactive
13,Oc1c(I)cc(Cl)c2cccnc12,inactive
14,O=C(O)c1cccc(-c2noc(-c3ccccc3F)n2)c1,inactive
15,C[C@]12CCC(=O)C=C1[C@@H]1C[C@@H]1[C@H]1[C@@H]3[C@@H]4C[C@@H]4[C@@]4(CCC(=O)O4)[C@@]3(C)CC[C@@H]12,inactive
16,OC[C@H]1O[C@@H](n2cnc3c(=S)nc[nH]c32)[C@H](O)[C@@H]1O,inactive
17,C1CCC(C(CC2CCCCN2)C2CCCCC2)CC1 (centres undefined),25.1 µM (active)
18,CCCCOc1cc(C(=O)OCCN(CC)CC)ccc1N,inactive
19,C#C[C@]1(O)CC[C@H]2[C@@H]3CCc4cc(O)ccc4[C@H]3CC[C@@]21C,inactive
